Experimental data: PubChem BioAssay (NCI)
The panel holds about 79,000 compounds, 15% with a hit somewhere; the sample as a whole holds those more often. Active and inactive are the calls of the source. Rule as the data show it: active = growth inhibition above about 70%; inactive = the rest.

Experiments:
[1] = NCI Yeast Anticancer Drug Screen. Data for the rad52 strain (AID 147);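 also: 0% = growth of vehicle-treated control cultures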; settings: S. cerevisiae rad52 mutant growth inhibition, hits give high values
Procedure, shortened: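 Screen used a yeast mutant impaired in DNA repair. After compound exposure, growth was measured. Values reflect inhibition compared with vehicle-treated cells.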

[2] = NCI Yeast Anticancer Drug Screen. Data for the rad50EPP+ strain (AID 151);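 also: 0% = growth of vehicle-treated control cultures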; settings: S. cerevisiae rad50 mutant strain, hits give high values
Procedure, shortened: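 Exposing the rad50EPP+ strain to each compound, growth was compared with vehicle-only cultures to give inhibition.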

[3] = NCI Yeast Anticancer Drug Screen. Data for the mgt1 strain (AID 153); settings: S. cerevisiae mgt1 mutant growth inhibition, hits give high values
Procedure, shortened: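 Genetically defined yeast (mgt1) treated with compound; inhibition of growth expressed against vehicle-treated controls.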

[4] = NCI Yeast Anticancer Drug Screen. Data for the rad50 strain (AID 155);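 also: 0% = growth of vehicle-only cultures of the same strain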; settings: S. cerevisiae rad50 strain growth inhibition, hits give high values
Procedure, shortened: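 Readout: growth inhibition relative to vehicle-treated cultures. Compound exposure was carried out in a genetically defined yeast strain deficient in DNA damage repair.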

[5] = NCI Yeast Anticancer Drug Screen. Data for the mec2-1 strain (AID 157); settings: S. cerevisiae mec2-1 strain, hits give high values
Procedure, shortened: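 Readout is yeast growth inhibition, normalised to vehicle-treated controls, in the mec2-1 strain exposed to compound.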

[6] = NCI Yeast Anticancer Drug Screen. Data for the rad14 strain (AID 159);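 also: 0% = growth of vehicle-treated control cultures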; settings: S. cerevisiae rad14 strain growth inhibition, hits give high values
Procedure, shortened: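 Growth inhibition vs vehicle controls; genetically altered yeast strain (DNA damage repair defect) treated with test compounds.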

[7] = NCI Yeast Anticancer Drug Screen. Data for the sgs1 mgt1 strain (AID 161);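 also: 0% = growth of cultures given vehicle only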; settings: S. cerevisiae sgs1 mgt1 strain, hits give high values
Procedure, shortened: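 Growth of a repair-deficient yeast mutant was monitored after compound treatment and expressed as inhibition relative to vehicle-treated cultures.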

[8] = NCI Yeast Anticancer Drug Screen. Data for the CLN2oe strain (AID 163);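 also: 0% = growth of vehicle-only control cultures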; settings: S. cerevisiae CLN2oe strain, hits give high values
Procedure, shortened: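 Values reflect how much compound exposure reduced yeast growth, referenced to vehicle-exposed cells. Assay organism is a strain with a defined genetic change affecting cell-cycle control.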

[9] = NCI Yeast Anticancer Drug Screen. Data for the cln2 rad14 strain (AID 165);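 also: 0% = growth equal to vehicle treated cultures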; settings: S. cerevisiae cln2 rad14 strain, hits give high values
Procedure, shortened: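 Relative to vehicle controls, growth inhibition of compound-treated cln2 rad14 yeast was recorded.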

[10] = NCI Yeast Anticancer Drug Screen. Data for the bub3 strain (AID 167); settings: S. cerevisiae bub3 mutant strain, hits give high values
Procedure, shortened: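 Readout: yeast growth inhibition, expressed relative to vehicle-only wells. The test organism is a mutant strain from a panel with lesions in DNA repair or checkpoint genes.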

[11] = NCI Yeast Anticancer Drug Screen. Data for the wt2 strain (AID 169);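 also: 0% = growth of vehicle-treated yeast cultures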; settings: S. cerevisiae wt2 strain growth inhibition, hits give high values
Procedure, shortened: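 Values express reduction in yeast growth under compound treatment, referenced to vehicle-treated cells.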

[12] = NCI Yeast Anticancer Drug Screen. Data for the mlh1 strain (AID 171);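 also: 0% = growth of vehicle-treated control cultures of the same strain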; settings: S. cerevisiae mlh1 strain growth inhibition, hits give high values
Procedure, shortened: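 Steps: expose the defined-mutant yeast strain to compound; expose a parallel culture to vehicle; measure growth; express compound effect as inhibition relative to the vehicle culture.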

[13] = NCI Yeast Anticancer Drug Screen. Data for the sgs1 strain (AID 173);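 also: 0% = growth of vehicle-only control cultures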; settings: S. cerevisiae sgs1 mutant, hits give high values
Procedure, shortened: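 Treat defined-mutant yeast with compound; measure growth; calculate inhibition relative to vehicle-treated cells.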

[14] = NCI Yeast Anticancer Drug Screen. Data for the mlh1 rad18 strain (AID 175); settings: S. cerevisiae mlh1 rad18 strain growth inhibition, hits give high values
Procedure, shortened: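 Test agents were incubated with a yeast strain of defined genotype (DNA damage repair defect). Inhibition of growth was derived by comparison with vehicle-exposed cultures.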

[15] = NCI Yeast Anticancer Drug Screen. Data for the rad18 strain (AID 177); settings: S. cerevisiae rad18 mutant growth inhibition, hits give high values
Procedure, shortened: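 A genetically defined yeast mutant impaired in DNA damage repair was treated with test compounds, then its growth was measured against cultures receiving vehicle alone.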

[16] = at 5.0 µM (retest, dose inferred, filed as 0.5)
[17] = at 50.0 µM (retest, dose inferred, filed as 5.0)

Measured: growth inhibition

CSC(=S)N/N=C(\C)c1cccc(C)n1
inactive: [1]; at 1.2 µM -3% | [1]; at 3.7 µM -5% | [1]; at 11.0 µM -8% | [1]; at 33.0 µM 47% | [2]; at 1.2 µM -3% | [2]; at 3.7 µM -3% | [2]; at 11.0 µM -3% | [2]; at 33.0 µM 5% | [3]; at 1.2 µM -7% | [3]; at 3.7 µM -11% | [3]; at 11.0 µM -10% | [3]; at 33.0 µM 39% | [4]; at 1.2 µM -4% | [4]; at 3.7 µM 2% | [4]; [16] -6% | [4]; at 11.0 µM 11% | [5]; at 1.2 µM -6% | [5]; at 3.7 µM -13% | [5]; [16] 28% | [5]; at 11.0 µM -10% | [5]; at 33.0 µM 62% | [6]; at 1.2 µM -8% | [6]; at 3.7 µM 6% | [6]; at 11.0 µM -5% | [6]; at 33.0 µM 44% | [7]; [16] 23% | [8]; at 1.2 µM -24% | [8]; at 3.7 µM -24% | [8]; at 11.0 µM -15% | [8]; at 33.0 µM 21% | [9]; [16] 59% | [10]; at 1.2 µM -14% | [10]; at 3.7 µM -20% | [10]; [16] 19% | [10]; at 11.0 µM 9% | [10]; at 33.0 µM 34% | [11]; at 1.2 µM -6% | [11]; at 3.7 µM -6% | [11]; at 11.0 µM -5% | [11]; at 33.0 µM 63% | [12]; at 1.2 µM -11% | [12]; at 3.7 µM -1% | [12]; at 11.0 µM -6% | [12]; at 33.0 µM 29% | [13]; at 1.2 µM -3% | [13]; at 3.7 µM -5% | [13]; at 11.0 µM -4% | [13]; at 33.0 µM 57% | [14]; [16] 20% | [15]; at 1.2 µM -5% | [15]; at 3.7 µM -5% | [15]; at 11.0 µM 10%
active: [1]; at 100.0 µM 97% | [2]; at 100.0 µM 98% | [3]; at 100.0 µM 98% | [4]; at 33.0 µM 93% | [4]; [17] 99% | [4]; at 50.0 µM 99.4% | [4]; at 100.0 µM 98% | [5]; [17] 99% | [5]; at 50.0 µM 99.4% | [5]; at 100.0 µM 98% | [6]; at 100.0 µM 98% | [7]; [17] 99% | [7]; at 50.0 µM 99.3% | [8]; at 100.0 µM 97% | [9]; [17] 98% | [9]; at 50.0 µM 99.2% | [10]; [17] 99% | [10]; at 50.0 µM 99.2% | [10]; at 100.0 µM 98% | [11]; at 100.0 µM 99% | [12]; at 100.0 µM 99% | [13]; at 100.0 µM 99% | [14]; [17] 99% | [14]; at 50.0 µM 99.2% | [15]; at 33.0 µM 75% | [15]; at 100.0 µM 96%
